High-throughput results from PubChem.
MCF10A rereplic: induces DNA re-replication in MCF 10a normal breast cells | MCF 10A DNA re-replication, Hoechst nuclear intensity, 48 h | Potency, µM (series often up to 46.1 µM), actives largely listed as activators | 2.9% of 350,000 active; note: nearly all actives have a fitted effect of over 50% in size
KB-V1 cytotox: KB-V1 MDR subline cytotoxicity. KB-V1 MDR cells viability, CellTiter-Glo, 72 h. Potency, µM (doses to about 46.1 µM), usual class: cytotoxic. 3.4% of 400,000 active. AID 1347076; note: nearly all actives have a fitted effect of over 60% in size
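Luminescent ATP read-out (CellTiter-Glo, 10 min) measures survival of drug-selected KB-V1 MDR cells after 72 h, 37 degrees C compound exposure. Medium: phenol-red-free DMEM, 10% FBS. Values from fitted concentration-response curves.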
KB-3-1 cytotox: KB-3-1 parental cell cytotoxicity | KB-3-1 viability, CellTiter-Glo ATP luminescence, 72 h | Potency, µM (titrated, usually from 46.1 µM), hits mostly cytotoxic | 1.4% of 400,000 active; note: nearly all actives have a fitted effect of over 60% in size
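Cytotoxicity in the drug-sensitive parental line KB-3-1 was scored as loss of CellTiter-Glo luminescence following 72 h incubation with compound. Values come from curve fitting of normalized concentration-response data.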
SW480 rerep: DNA re-replication induction in SW480 cells | SW480 DNA re-replication, Hoechst DNA content imaging, 48 h | Potency, µM (titrated, usually from 46.1 µM), actives largely listed as activators | 1.8% of 340,000 active | AID 624297; note: nearly all actives have a fitted effect of over 55% in size
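Quantitative HTS format with DMSO vehicle controls; 48 hr drug incubation at 37 C, then 40 min Hoechst staining and scanning imager measurement at 405 nm excitation.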
HT1080-NT tox: kills 2HG-producing HT-1080-NT fibrosarcoma cells; 1.6% of 360,000 active; Potency, µM (doses to about 46.1 µM), actives largely listed as cytotoxic; HT-1080-NT fibrosarcoma viability, CellTiter-Glo ATP luminescence, 48 h;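 note: NT is the 2HG producing partner of a matched IDH1 knockdown line; nearly all actives have a fitted effect of over 55% in size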
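Viability of the 2HG-overproducing fibrosarcoma line after 48 hours of compound exposure at 37 degrees C was determined by luminescence with CellTiter-Glo, and concentration-effect curves were then fitted and categorized.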
HT1080 IDH1KD tx: toxicity to HT-1080 IDH1 knockdown cells (counter line). HT-1080 IDH1 knockdown viability, ATP luminescence, 48 h. Potency, µM (highest dose often 46.1 µM), actives largely listed as cytotoxic. 2% of 360,000 active
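IDH1KD HT-1080 cells, 750/well, RPMI + 5% FBS; compound pinned after 2 h settling; 48 h, 37 °C; CellTiter-Glo luminescence; % activity normalised to DMSO and no-cell wells; curves fitted, classed by r2 and efficacy.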
Numbers stand for hits; 0 = inactive; ? = inconclusive; - = no result shown; [ ] = remark or other dose. Rows were chosen to be rich in hits. Some 7.9% of all compounds tested hit in one or more screens of this group. Calls come from the whole dose curve; as a rule, active = well fitted curve in the direction sought with a large enough effect; inconclusive = small, poorly fitted or top-dose-only effect, or another doubt; inactive = no such curve, though single readings can be large; an effect the other way counts as inactive or inconclusive.

SMILES | MCF10A rereplic | KB-V1 cytotox | KB-3-1 cytotox | SW480 rerep | HT1080-NT tox | HT1080 IDH1KD tx
O=C(/C=C/c1ccc(C(F)(F)F)cc1)Nc1cccc([S+](=O)([O-])Nc2ccccc2F)c1 | - | 0 | 0 | - | - | -
COc1ccc(-c2cn3cc(Cl)ccc3n2)cc1OC | 0 | 16µM | 0 | 0 | 0 | 0
O=C1C(=O)c2c(ccc3ccccc23)-c2ccccc21 | 1.8µM | 4.1µM | 4.1µM | 9.2µM | 4.6µM | 1.8µM
CCNc1ccc(S(=O)(=O)N(C)C)cc1NCC(=O)Nc1ccc(Br)cc1F | 0 | 16µM | 0 | 0 | 0 | 0
CC1CC1C(=O)Nc1nc(-c2ccc(Cl)s2)cs1 (stereo unspecified) | 0 | 13µM | ? | 0 | 0 | 0
CCOc1ccc(Nc2ccc(S(=O)(=O)N3CCOCC3)cc2[N+](=O)[O-])cc1 | - | ? | 0 | - | 0 | 0
Cc1cccc(OCC(=O)NCC(=O)N/N=C/c2ccc(O)cc2O)c1 | ? | ? | 0 | ? | 0 | 18µM
O=C1NC(=O)c2cc(Nc3ccccc3)c(Nc3ccccc3)cc21 | - | - | - | - | 0 | 0
CCCc1cc(-c2ccc(O)c(OCC)c2)c(C#N)c(N)n1 | 0 | ? | ? | 0 | 0 | ?
CC1CCN(S(=O)(=O)c2ccc3c(c2)c(=O)c(C(=O)NCCc2ccccc2)cn3C)CC1 | - | 0 | 0 | - | - | -
CCCC(NC(=O)C(C)N1CCN(S(=O)(=O)c2ccccc2)CC1)c1ccccc1 (stereo unspecified) | 0 | 7.3µM | 0 | 0 | 0 | 0
C=CCNCCOCCOc1ccc(Cl)cc1C(C)(C)C | ? | ? | 0 | 0 | 0 | 0
CC(C)c1noc(-c2ccccc2OCC(=O)Nc2cccc([N+](=O)[O-])c2)n1 | - | 0 | 0 | - | - | -
CN(c1cccc(NC(=O)c2ccccc2N(Cc2ccccc2)S(C)(=O)=O)c1)S(C)(=O)=O | 0 | 0 | 0 | 0 | 0 | 0
COc1ccc(-n2nc(C(=O)N(C)c3cc(Cl)ccc3OC)c3c4ccccc4n(C)c3c2=O)cc1 | - | 0 | 0 | - | - | -
COc1ccc(-c2cc(-c3cccs3)c(C#N)c(SCC(=O)NCc3ccccc3)n2)cc1 | 0 | 0 | 0 | 0[9.22 µM] | 0 | 0
Cc1ccc(C)c(CSc2nnc(-c3cccnc3)o2)c1 | 0 | 18µM | 0 | 0 | 0 | 0
O=C(NCC1CCCO1)[C@@H]1CSC2c3ccccc3C(=O)N21 (stereo partly specified) | 0 | ? | 0 | 0 | 0 | 0
O=C(CNc1ccc2ccccc2c1)N/N=C/c1cc2ccccc2nc1Cl | 18µM | 0 | 0 | 0 | 0 | 0
COc1ccc(NC(=O)COC(=O)c2cc(OC)c(OC)cc2NC(=O)c2ccco2)cc1OC | ? | 0 | 0 | 10µM | ? | ?
Oc1ccc(-c2nc3c4c(ncn3n2)-c2ccccc2CC42CCCC2)cc1 | 4.61µM | ? | 0 | 0 | 0 | 0
Cc1ccc2c(c1)N(CC(=O)N(Cc1ccc3c(c1)OCO3)CC1CCCO1)C(=O)C(C)O2 (stereo unspecified) | 0 | 8.2µM | 0 | 0 | 0 | 0
O=C(c1cc(-c2cccnc2)nc2ccccc12)N1CCN(S(=O)(=O)c2ccc(Cl)s2)CC1 | 0 | 9.2µM | 0 | 0 | 0 | 0
CC(=O)NC(Cc1c[nH]c2ccccc12)C(=O)NCCc1ccccn1 (stereo unspecified) | 0 | 0 | 0 | 0 | 0 | 0
O=C(Nc1nc2cc3c(cc2s1)OCCO3)C1=COCCO1 | 0 | 0 | 0 | 0 | 15µM | 13µM
SMILES | MCF10A rereplic | KB-V1 cytotox | KB-3-1 cytotox | SW480 rerep | HT1080-NT tox | HT1080 IDH1KD tx
CCN(CC)S(=O)(=O)c1cc(NC(=O)C(C)N(C)CC(=O)Nc2c(C)cccc2C)ccc1C (stereo unspecified) | 0 | 5.2µM | ? | 0 | 0 | 0
COC(=O)C1=CNC=C(C(=O)OC)C1c1ccccc1Cl | ? | 0 | 0 | ? | 0 | 0
CC(C)(C)c1cc(Cl)ccc1OCCOCCN1CCCC1 | 0 | 0 | 0 | 0 | 15µM | 18µM
COC(=O)c1ccc(-c2ccco2)n1Cc1nc(-c2ccc(OC)c(OC)c2)oc1C | 18µM | 0 | ? | 0 | 0 | ?
Clc1ncc(CN2CCN(c3ccccc3)CC2)s1 | 0 | 0 | 0 | 0 | 0 | 0
c1ccc(-n2ncc3c(NCC4CCCO4)ncnc32)cc1 (stereo unspecified) | 0 | ? | 0 | 0[9.22 µM] | 0 | 0
